In the OligoGym collection:

Target: CYLC1
Test: pooled miR-30 sensor sort-seq; sequence = guide strand
Conditions: shRNA
Also: reference of the scale not given here.

For TTTTTCTTAACTTTCTTTGAAT, which sensor-assay potency score (higher = more potent) is on record?
The sensor-assay potency score (higher = more potent) was -0.75.

How did the sensor-assay potency score (higher = more potent) turn out when TTGAATGTAGTCTTTTTGGATG was run?
The sensor-assay potency score (higher = more potent) was -0.77.

How did the sensor-assay potency score (higher = more potent) turn out when TTGGATGACATTCTGAATCCTC was run?
Its sensor-assay potency score (higher = more potent) is 0.399.

TTTCTTGGAATCTTTCTTCAAA was tested. Which sensor-assay potency score (higher = more potent) did it give?
Its sensor-assay potency score (higher = more potent) is -0.0994.

Which sensor-assay potency score (higher = more potent) does the source give for TATTATCTGTCTTTGAATCTTT here?
The sensor-assay potency score (higher = more potent) was 0.0737.

TTGAATTTGCAGATGTGCCATC was tested. Which sensor-assay potency score (higher = more potent) did it give?
Its sensor-assay potency score (higher = more potent) is -0.566.

Which sensor-assay potency score (higher = more potent) does the source give for TTGAATCTTTCTTAGCATCCTT here?
Its sensor-assay potency score (higher = more potent) is -0.0997.

Which sensor-assay potency score (higher = more potent) does the source give for TTGATGGAGGAACTCTACCTGT here?
The sensor-assay potency score (higher = more potent) was -0.867.

Which sensor-assay potency score (higher = more potent) does the source give for TTATTCTGTGAGTAATTCCTTA here?
The sensor-assay potency score (higher = more potent) was -0.37.

For TTCAGTATCTGAACCTTTGATT, which sensor-assay potency score (higher = more potent) is on record?
Its sensor-assay potency score (higher = more potent) is -0.393.

With TAATTTTTTCTTATCCTTCTTT as the sequence, how does the sensor-assay potency score (higher = more potent) read?
Its sensor-assay potency score (higher = more potent) is 0.0107.

For TTTAGTTTTCTCTTCTACTATT, which sensor-assay potency score (higher = more potent) is on record?
The sensor-assay potency score (higher = more potent) was -1.07.

How did the sensor-assay potency score (higher = more potent) turn out when TTGTTGCATATGAACCTCCTTT was run?
Its sensor-assay potency score (higher = more potent) is -0.831.

For TATGGGATCATTACTAGTCTTT, which sensor-assay potency score (higher = more potent) is on record?
Its sensor-assay potency score (higher = more potent) is -0.233.

With TTTATCATTTGTACCTCTCTGG as the sequence, how does the sensor-assay potency score (higher = more potent) read?
Its sensor-assay potency score (higher = more potent) is 0.594.

TTGACTTCTTGGATTGTTCATT was tested. Which sensor-assay potency score (higher = more potent) did it give?
The sensor-assay potency score (higher = more potent) was -0.552.

Which sensor-assay potency score (higher = more potent) does the source give for TATCTTTTTGTGAACAATTTTT here?
Its sensor-assay potency score (higher = more potent) is -1.47.

For TGAATCTTTCTTAGCATCCTTT, which sensor-assay potency score (higher = more potent) is on record?
The sensor-assay potency score (higher = more potent) was -0.674.

How did the sensor-assay potency score (higher = more potent) turn out when TTGTCATGTCTAGTAACTGTTA was run?
The sensor-assay potency score (higher = more potent) was -0.717.

Which sensor-assay potency score (higher = more potent) does the source give for TTGCATCCTTTGCATCTCCTGA here?
The sensor-assay potency score (higher = more potent) was -0.744.

TTCTCTTCTACTATTTGCTTGG was tested. Which sensor-assay potency score (higher = more potent) did it give?
The sensor-assay potency score (higher = more potent) was -0.0318.

Which sensor-assay potency score (higher = more potent) does the source give for TTCATCTTTCTGACTCTCCTTT here?
The sensor-assay potency score (higher = more potent) was 0.625.
